Measurements reported in PubChem BioAssay AID1347140 (National Center for Advancing Translational Sciences (NCATS), 2019).
The list shows a part of the results. Records with an inconclusive call do not appear. Active and inactive are the calls of the source. Calls follow the shape of the dose curve; as a rule, active = well fitted inhibition curve with a large enough effect; inconclusive = small, poorly fitted or top-dose-only effect; inactive = no such curve, though single readings can be large or run the other way.

assay: qHTS of pediatric cancer cell lines to identify multiple opportunities for drug repurposing: Orthogonal 3D viability screen for MG 63 (6-TG R) cells; details: MG-63 (6-TG R) 3D spheroid viability, PI/Hoechst imaging, 72 h; series mostly up to 30.7 µM
Source text: Drug repurposing or repositioning has been offered as a strategy for drug development in oncology programs. This approach has special potential for childhood cancers and other rare or orphan diseases, where the expected return on new drug development has been a disincentive to pharmaceuticals. […] In this project we exploit the poly-pharmacology of drugs to discover new indications via phenotypic screening of a panel of 19 well-characterized cell lines derived from solid tumors seen in children and adolescents. The goal is to identify approved drugs with previously unrecognized anticancer properties that has the potential to reveal new mechanisms and biological processes involved in carcinogenesis or drug resistance. We employed a titration-based paradigm (quantitative high-throughput screening or qHTS), where all compounds were tested at multiple concentrations for their effect on cell viability. Concentration-response curves (CRCs) were derived directly from the primary screen, and both potency and efficacy values were used to identify compounds with robust bioactivity profiles. […] These two assays will be used to validate active compounds and assess the correlation of compound's potency in 2D vs 3D cultures on selected cell lines. Assay Submitter: Nathalia J. Martinez, National Center for Advancing Translational Sciences, National Institutes of Health, Rockville, MD, USA; email: natalia.martinez@nih.gov Shen, M et al. Quantitative high-throughput phenotypic screening of pediatric cancer cell lines identifies multiple opportunities for drug repurposing. Oncotarget 2017 Dec 19;9(4):4758-4772. PMID 29435139.
The cells were obtained from University of North Carolina (UNC), Pediatric Preclinical Testing Program (PPT), and Coriell Institute (CI). qHTS viability in 3D culture: Cells were assayed in phenol red-free growth media at a density of 1,000 cells/well, with the exception of Daoy, and SH-N-SH which were assayed at 1,500 cells/ well. Thirty muL of cells were dispensed into 384-well, ULA, round bottom plates (Corning) using a Multidrop dispenser. […] Spheroid viability was first determined by high-content imaging using Hoechst 33342 and Propidium Iodide (PI, ThermoFisher Scientific), followed by addition of CellTiter-Glo 3D (Promega). […] Plates were incubated for 30 min at RT on a VWR microplate shaker (300 rpm) and analyzed for luminescence intensity using a ViewLux High-throughput CCD imager equipped with clear filters. […] The data were exported to Excel, and the average fluorescent intensities were used to calculate the ratio of PI over Hoechst, which was used to quantify viability. […]

Row | SMILES | Potency
1 | COc1c(C)c2c(c(O)c1C/C=C(\C)CCC(=O)O)C(=O)OC2 | 909 nM (active)
2 | CC[C@H]1CN2CCc3cc(OC)c(OC)cc3[C@@H]2C[C@@H]1C[C@H]1NCCc2cc(OC)c(OC)cc21 | 810 nM (active)
3 | CC(NCc1ccc2c(c1)nc(NC(=O)c1ccc(-c3cn[nH]c3)s1)n2CC(C)(C)O)C(C)(C)C (centres undefined) | 722 nM (active)
4 | CC[C@]1(O)C[C@@H]2CN(CCc3c([nH]c4ccccc34)[C@@](C(=O)OC)(c3cc4c(cc3OC)N(C)[C@H]3[C@@](O)(C(=O)OC)[C@H](OC(C)=O)[C@]5(CC)C=CCN6CC[C@]43[C@@H]65)C2)C1 | inactive
